This is a sample that favours compounds with a hit; in the whole collection about 2.8% have one here.
Giardia killer: Small Molecules that selectively kill Giardia lamblia: qHTS. AID 540267, 2011. Giardia lamblia trophozoite viability. activity change, % at 7.66 µM, hits read low. actives 0.15% (n = 340,000); in the data active = activity change below about -80%; inconclusive = between about -30% and that limit;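 also: parasites exposed to compound for two days anaerobically before the ATP read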
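Giardia lamblia trophozoites (100 cells/well) were incubated with compounds for 48 h at 37 deg C under anaerobic conditions. Viability was read as ATP content by one-step luminescence after 15-30 min at room temperature.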
D3 ag: qHTS of D3 Dopamine Receptor Agonist: qHTS | actives 0.58% (n = 410,000) | D3R DiscoveRx beta-arrestin cells, luminescence, 90 min | max activation, %; in the data active = max activation above about 30%
Target sequence (P35462 whole entry, looked up): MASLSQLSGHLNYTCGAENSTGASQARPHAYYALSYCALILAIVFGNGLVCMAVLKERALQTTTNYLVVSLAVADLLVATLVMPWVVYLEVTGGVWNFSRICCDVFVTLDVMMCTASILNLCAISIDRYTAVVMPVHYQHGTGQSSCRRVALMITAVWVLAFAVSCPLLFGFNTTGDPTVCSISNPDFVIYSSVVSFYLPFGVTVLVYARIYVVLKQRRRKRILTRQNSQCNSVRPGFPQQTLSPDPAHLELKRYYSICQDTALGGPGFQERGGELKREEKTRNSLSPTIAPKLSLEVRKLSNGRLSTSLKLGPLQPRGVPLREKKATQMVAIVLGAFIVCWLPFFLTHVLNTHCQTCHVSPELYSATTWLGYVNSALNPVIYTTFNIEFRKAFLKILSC
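Agonist mode: compounds and dopamine controls were applied to plated cells for 90 min at 37 degrees C after an overnight attachment at 1500 cells/well. Luminescent read-out followed 30 - 60 minutes at room temperature with DiscoveRx detection reagent.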
B2AR arrestin: qHTS assay of beta-arrestin-biased ligands of beta2-adrenergic receptor. Beta-2 adrenergic receptor (Homo sapiens), P07550. beta-arrestin recruitment to beta2AR, cell-based reporter. Potency, µM (highest dose often 46.1 µM), usual class: activators. actives 0.02% (n = 330,000). AID 492947, 2010; active = well fitted activation curve with a large enough effect; inconclusive = small, poorly fitted or top-dose-only effect; also: nearly all actives have a fitted effect of over 65% in size
D3 antag: qHTS of D3 Dopamine Receptor Antagonist: qHTS. D(3) dopamine receptor (Homo sapiens), P35462. actives 2.5% (n = 360,000). AID 652054, 2013. max response, negative = inhibition, %. D3R cells, DiscoveRx beta-arrestin luminescence, antagonist mode; hits give low values; in the data active = max response below about -50%; inconclusive = no clear call, values can overlap the other calls
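Cells expressing the human receptor were seeded at 1500 cells/well, incubated overnight at 37 degrees C in 5% CO2, then exposed to library compounds with dopamine controls for 90 minutes at 37 degrees C before luminescent detection.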
Numbers stand for hits; – = inactive; ? = inconclusive; · = no result shown.

SMILES	Giardia killer	D3 ag	B2AR arrestin	D3 antag
CO[C@H]1C[C@@H]2CC[C@@H](C)[C@@](O)(O2)C(=O)C(=O)N2CCCC[C@H]2C(=O)O[C@H]([C@H](C)C[C@@H]2CC[C@@H](OC(=O)C(C)(CO)CO)[C@H](OC)C2)CC(=O)[C@H](C)/C=C(\C)[C@@H](O)[C@@H](OC)C(=O)[C@H](C)C[C@H](C)/C=C/C=C/C=C/1C	·	–	·	·
Cc1ccn2c(Nc3ccc4c(c3)OCO4)c(-c3ccc(C)o3)nc2c1	·	–	·	·
Cc1sc2c(c1C)c(=O)n(-c1ccc(Cl)cc1)c(=O)n2Cc1cc(=O)n2cc(Br)ccc2n1	·	–	·	·
CN1C(=O)CC2(C=CC(=O)C=C2OC(=O)c2ccccc2)c2ccccc21 (stereo not drawn)	–	·	·	·
CC(C)OCCCn1c(=O)c2ccccc2n2c(-c3ccc(F)c(F)c3)nnc12	·	–	·	·
Cn1nc(-c2ccc(OCC(=O)Nc3ccc(Cl)cc3)cc2)c2ccccc2c1=O	·	–	·	·
COc1ccc(Cl)cc1-c1cc(C(=O)Nc2ccc(F)cc2)[nH]n1	·	–	·	-69
COc1cc(NC(=O)Nc2nnc(N3CCCCCC3)s2)cc(OC)c1	·	–	·	·
CCOc1ccc2[nH]c(C)c(CN3CCOCC3)c(=O)c2c1	–	–	–	–
COc1ccc(Oc2c(C(F)(F)F)oc3c(CN4CCCC(C)C4)c(O)ccc3c2=O)cc1 (stereo not drawn)	·	–	·	·
COc1cc(OC)c(NC(=O)CCc2nc(C3=CCN(Cc4cccc(Cl)c4)CC3)no2)cc1Cl	·	–	·	·
CC(C)(C)NC(=O)c1cccc2c1OC(C)(C)C2	–	49.2	–	–
CN(C)CCCN(C(=O)c1ccc(C(=O)c2ccccc2)cc1)c1nc2cc3c(cc2s1)OCO3	–	–	–	-55.4
COC(=O)[C@]1(Cc2ccccc2)N[C@H](CN(C)C(=O)Nc2ccc(OC)cc2)[C@@H]2C(=O)N(C)C(=O)[C@@H]21	–	–	–	-53
CC1CCCN(CC(=O)Nc2ccc(S(=O)(=O)N3C(C)CCCC3C)cc2)C1 (stereo not drawn)	·	–	·	-51.0
O=C(NC1CCCC1)c1cc(=O)[nH]c2ccccc12	–	33	–	–
O=c1cc(-c2ccc([N+](=O)[O-])cc2)c2cc3c(cc2[nH]1)OCCO3	–	36.3	–	–
O=C(/C=C/c1ccccc1)N1CCN(CCN2C(=O)c3cccc4cccc(c34)C2=O)CC1	–	–	–	-95.9
Fc1ccc(OCCCCCN2CCCC2)cc1	–	–	–	–
Cc1[nH]c2ccc(Br)cc2c(=O)c1CN1CCOCC1	–	–	–	-70
CCc1ccc(CNC(=O)CN2C(=O)C3CCCCN3c3ccc(C(=O)N4CCCC4)cc32)cc1 (stereo not drawn)	·	–	·	·
CCOC(=O)C1(CC2CC2)CCN(Cc2ccc(C(=O)OC)cc2)CC1	–	–	–	-120
CCN(CC)c1ccc2c(C)c(Cl)c(=O)oc2c1	–	–	–	–
C=CCc1ccccc1OCC(O)CN1CCN(CCN2C(=O)c3cccc4cccc(c34)C2=O)CC1 (stereo not drawn)	–	–	–	–
COc1ccccc1CNC(=O)CCCCn1c(=O)c2ccccc2n(Cc2ccccc2C)c1=O	·	–	·	·
SMILES	Giardia killer	D3 ag	B2AR arrestin	D3 antag
CCN(CC(=O)NCc1cccs1)C(=O)c1ccc(C)o1	–	–	–	–
FC(F)(F)c1ccccc1Cc1c(-c2ccc(Cl)cc2)nc2ccc(Cl)cn12	·	–	·	–
Cc1c(CC(=O)N2CCCCC2)c(=O)oc2c(C)c3occ(C(C)(C)C)c3cc12	·	–	·	·
Cc1ccc(O/C=C2/Nn3c(nnc3-c3cc(-c4ccccc4)n[nH]3)S2)cc1	–	·	·	·
CCCCCCn1nc(C(=O)OCC(=O)c2c(N)n(C)c(=O)n(C)c2=O)c2ccccc2c1=O	–	32	–	–
Cc1ccccc1-c1nc(CNC(=O)Nc2ccccc2)c(C)o1	·	–	·	·
CN1CCN(C(=O)c2cc3sccc3n2CC(=O)c2ccccc2)CC1	–	–	–	-62
O=c1[nH]c(CN2CCN(C/C=C/c3ccccc3)CC2)nc2ccccc12	–	–	–	-77
Cc1ccccc1OCC(O)Cn1c2ccccc2c2ccccc21 (stereo not drawn)	–	45.6	–	–
CN(Cc1ccccc1)C(=O)[C@@H]1CCCN1C(=O)[C@@H]1CCCN1C(=O)c1cccs1	·	–	·	–
Cc1cc(C(=O)N/N=C/c2cc(Cl)cc([N+](=O)[O-])c2O)c2ccccc2n1	–	–	–	-66.0
CS(=O)(=O)Nc1cc2occ(NC=O)c(=O)c2cc1Oc1ccccc1	·	–	·	·
CCN(CC)c1ccc2c(c1)oc(=O)c1c(Cl)cc(=O)oc12	?	–	–	-91
O=C(CSc1ccccc1)Nc1ccc(N2CCN(c3ccccc3)CC2)c(F)c1	–	–	–	–
Fc1ccc(COc2ccccc2CNCc2ccncc2)cc1	–	–	–	–
CCOC(=O)CSc1nnc(C)c(=O)[nH]1	–	–	–	–
CC(C)(Cc1ccccc1)NC(=O)C(=O)c1cn(CC(=O)N2CCOCC2)c2ccccc12	–	–	–	-70
CCNC(=O)c1c(NC(=O)c2nc(S(=O)(=O)CC)ncc2Cl)sc2c1CCCC2	·	–	·	·
Cc1ccc(Nc2c(-c3ccc(N4CCOCC4)cc3)nc3c(C)cccn23)cc1	·	–	·	·
Cc1ccc(NC2=C(C(=O)c3ccccc3)N(C)S(=O)(=O)c3ccccc32)cc1	–	–	–	-60
CN(C(=O)c1oc(=O)c2ccccc2c1-c1ccccc1)c1cccc(Cl)c1	·	–	·	·
CCC(=O)N1CCN(c2ccc(Cl)cc2NC(=O)c2ccc([N+](=O)[O-])o2)CC1	-101	–	–	–
CCn1c(N2CCN(S(=O)(=O)c3ccc(OC)cc3)CC2)nc2ccccc21	–	36	–	–
COc1ccc(OC)c(/C=C/C(=O)N2C(=O)c3cccc(N)c3C2=O)c1	–	–	–	-65
Nc1nc(Sc2ccc([N+](=O)[O-])c3nonc23)c2[nH]cnc2n1	–	–	·	-59.8
SMILES	Giardia killer	D3 ag	B2AR arrestin	D3 antag
CC(=O)c1cccc(NC(=O)c2oc(=O)c3ccccc3c2-c2ccccc2)c1	·	–	·	·
CCNc1ccc(Br)cc(C(=O)/C=C/c2ccc(Cl)cc2Cl)c1=O	–	–	–	-78
COc1cc(-c2nnc(-c3ccc(N4CCOCC4)cc3)o2)cc(OC)c1OC	–	38.5	–	–
CCc1nc(CN2CCCC(C(=O)c3ccc4c5c(cccc35)CC4)C2)c(C)[nH]1 (stereo not drawn)	–	–	–	-51
Clc1ccc(Cl)c(OCCN2CCOCC2)c1	–	–	–	-51.8
Cc1oc(-c2ccc(C(=O)NCc3cccc(F)c3)cc2)nc1COc1ccccc1	·	–	·	·
CCn1nc(NS(=O)(=O)c2ccccc2)c2cc3cc(C)ccc3nc21	–	–	–	–
C[C@@H](CN1C2=NC[C@H](C)N2C[C@H]1Cc1ccc(O)cc1)NC(=O)CCC1CCCCC1	–	–	–	-66
CC(C)Oc1ccc(C(=O)CCN2CCCCC2)cc1	–	–	–	-78
O=[N+]([O-])c1c(Nc2ccc(O)cc2)cc(Cl)c2nonc12	–	–	–	-161
CCCCSCCCNC(=O)c1cn(CC)c2ccc(S(=O)(=O)N3CCCCCC3)cc2c1=O	·	–	·	·
COCCCNC(=O)CC(NS(=O)(=O)c1ccc(C)cc1)c1ccco1 (stereo not drawn)	–	–	–	-58
O=C(CNC(=O)c1nc[nH]c1C(=O)NCC(=O)OCc1ccccc1)OCc1ccccc1	–	–	–	–

From PubChem BioAssay
